# In all, about 53,000 sequences went through this assay and about 3,700 (7%) were called active. The sample as a whole holds a higher share of actives than the screen did. Unmarked numbers belong to inactive results.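 Rule for the calls: active = gene knockdowns whose robust z-score for IL-1 alpha signal is at least 2 or at most -2, so actives lie on both sides; inactive = the rest.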
# Assay: Components of the Cytosolic LPS Sensing Pathway: Gene Identification via Genome-wide siRNA Screen;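 note: robust z of the log signal after scaling to non-targeting control siRNA wells of the plate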
# Conditions: RAW264.7 macrophages, IL-1a HTRF, actives lie on both sides, screened at 100 nM (by protocol), cells primed 5 h with Pam3CSK4 first
# Outline: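 RAW264.7; siRNA 100 nM final, RNAiMAX, 48h 37 degrees C; Pam3CSK4 5 h; LipidA + TransIT-TKO 24 h; IL-1a HTRF; CellTiter-Glo viability; robust z vs negative-control median.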
row,Sequence,z-score
1,GGAAAACAUUAAGAAGGGCTT against Ccn2,3.41 (active)
2,GGAGAGUGCUGAUGUUCUGTT against Rhox6,2.26 (active)
3,GGCAAAGAUAAUAAAGCUATT against Xpo1,-0.967
4,GGGUAGGUAUCAAAAUAAUTT against 6030452D12Rik,0.172
5,GGCACAUUCAUAGAACAAGTT against Znrd1as,2.01 (active)
6,GGACGGCAGAAAGCAUUUATT against Olfr317,0.693
7,GGCUUACAAAAAGUACAUCTT against Tpt1,4.36 (active)
8,GCAUUGUCGUGUCUUCUCUTT against Tti1,-2.13 (active)
9,CGAGACUCUAUCUUUGUCCTT against St3gal3,-0.785
10,GGAAAACCCAGGUCAGAAUTT against Serpina9,-1.07
11,GGUACAACAAAAAUGUGACTT against Vmn1r73,-1.39
12,GGCCAAUAAAGAAACAAACTT against Cst9,1.08
13,GGCCUUGUAAAUUAUGCAUTT against Klhl23,0.61
14,CCCAGGCUAUUUCAACAAUTT against Arhgef11,-1.24
15,GGUCCCAGACUGAGUGAAATT against Epo,-0.302
16,GCUAAUGAAGCAGAGCUGUTT against Olfr1359,0.388
17,GGUGAAACCCUGAAAGUCCTT against Tmem154,-0.169
18,GGUGAUGGAAGUUAGUGUGTT against Bet1,-1.34
19,CCGAAAGGCUGGUACAUUCTT against Kin,-0.494
20,GGAAGACUUUCUGGACAUATT against Sgk2,2.44 (active)
21,CCCUAAAACCAAAUGUACATT against Tet2,1.7
22,CCCAACAUUAUCUUGGACCTT against Mrgpra8,-0.26

row,Sequence,z-score
1,GGGAAGCAAUAAGUCGCCUTT against Shc4,0.394
2,CCUAGAGAGACAUAUUGUUTT against Vstm4,-0.206
3,GGUCAUCAGCUCUAUGAGCTT against Fry,0.0787
4,CCAUUGGAUCCAUUCCUAUTT against Plcd3,-0.984
5,GGGAUUGAUUUCAACAAUGTT against Vmn1r33,0.464
6,GGUAUAGCAAUUUCUACAATT against Chrna2,-0.174
7,GGGUUUCUAUGAAGAGAUCTT against Fhod1,-0.624
8,CCGGUUACAAACUCAACUGTT against Syne3,-0.285
9,GGAUUCUGUGCUUUCCUGGTT against Pomt2,-0.77
10,CCAGAGUUUUAUAACGGAATT against Olfr1229,0.601
11,GCCCAACUAAGCAAUAAUATT against Fam216b,0.395
12,CCUUUGAUCAAUUCUGAGUTT against Glb1,-0.554
13,GGACAAAUGACUGGUACCCTT against Gorasp2,-0.314
14,GGUUCAGACAACUCAGUGGTT against Pbx1,0.813
15,GGCCGUUUUUUGGCAUCGUTT against Acss1,-1.71
16,GGCUAUGCUUUUGUCCAGUTT against Raly,-0.392
17,GGAGGGAAUAGAGAAUCGGTT against A930024E05Rik,3.7 (active)
18,GGGCUAAUAUACAGAAAUATT against Rrm2b,-0.126
19,GCUCUCAUUAGCAUUAUCGTT against Gria1,0.21
20,GGUCAAGAAUGUAGCUGAUTT against Atp6v0d1,-1.87
21,GGAAUGUCGAAGAAAAUGCTT against Adam15,-0.197
22,GGGAAACAUCUUCCUAUCCTT against Serpina12,-0.958

row,Sequence,z-score
1,GGAGGAUGAGAAAGAAGAGTT against Gja8,-0.176
2,GGUGCACUUUGAAUCAGGGTT against Uchl4,0.91
3,GGCUGUAUGUAUAUAGUCCTT against Snrpb,-2.41 (active)
4,GGAAAUGAGACGAAGGAGGTT against Kpna6,-0.642
5,GGGUUCAAUAACCACAUCATT against Ttc13,-2.13 (active)
6,CCUGCAUGCCUAUGUGCGUTT against Ace,2.89 (active)
7,CCAAUCUCCUGUUGUUAAATT against Mlf1,0.557
8,GGUUGUCGUCAACAAGAGCTT against Krt72,1.96
9,GCAGUCUUCCCUCAUCCUUTT against Cox8a,1.74
10,GGUCUGUGGGAAACAUAAATT against Gria3,-0.233
11,GGAGAAAGAUGGCAUAAUGTT against Slitrk6,-0.595
12,GGUGAACAGAAGGACAGAUTT against Gm4736,0.479
13,CCUUCUCCAUGUCAGAUCUTT against Col5a2,0.23
14,GGACAUCUGUGUUAAAUUUTT against Npy1r,-0.47
15,GCUUACCCUGACUCCAAUUTT against Dhx33,-1.76
16,GGCUUAAAGGUCCUGUGCUTT against Ighmbp2,-2.89 (active)
17,GGGAGAAGCAAUUUUUAACTT against Gpr34,0.132
18,GGGUCUCAAAGCAGUUUUUTT against Rhoj,3.99 (active)
19,GGCCAUUGGACACAGAAUCTT against Rpl35a,2.28 (active)
20,GGGACAGUUGACUUUUUAUTT against Cntn4,0.147
21,CCUUGAGCAAAUCACACAUTT against Stk32b,3.94 (active)
22,GGCUCUGUUGAAUGCAACGTT against Slc39a6,-2.15 (active)

row,Sequence,z-score
1,GGCAAAUAUUCAGUUUGGATT against Scarb2,-0.00406
2,GGAGGAGUUUCGCUACGGATT against Sars2,-0.00587
3,GCGGAAAAAUUACUUUCUUTT against Tas2r107,-2
4,GCAGAAGCCUGUGGGAUCUTT against Tex43,-0.102
5,GGAUACCAUUGUGGUCGCATT against Hck,-0.406
6,GCUGUUGUAACCAUAACAGTT against Ntsr1,0.439
7,GGACUGUGUGUGCAAAGGUTT against Mt3,-0.176
8,GCGAUAAGCAGAAUGGCAGTT against 8030462N17Rik,-0.9
9,GGACACCAUCAAUUGAUUATT against Wdr27,-0.127
10,GGCUGUCCAGACUAGUUCUTT against Lsm14b,-0.317
11,GGUGGAAGCAAUUUUAAAUTT against Trpc7,0.384
12,GGAACGUAAACUAAGCCCGTT against Foxb1,0.458
13,GGACAUGUCGGAUGGCUUCTT against P4ha1,0.212
14,GCUUAGAAUCUCUGGACAATT against Rnf168,3.21 (active)
15,GGCUGUAUGCUCAGACUGATT against Olfr147,-1.25
16,GGAAAUGCUGCCAUUGUUATT against Aldh3a2,0.333
17,GAGUGAGAAAGCCAGAGACTT against Acaa1a,0.188
18,GGAACAGAAACAAGGUUUUTT against Zfand2a,0.962
19,GGAACUCACCCUCAGCUUGTT against Tmem260,0.313
20,GGCAAUGAGUUCUGGAGUGTT against Capn8,-0.928
21,GGAUCUAAGCCUGUUGUGATT against Zfp647,-0.82
22,GACAGUGCACGAUCUGAUUTT against Pfn3,0.274

row,Sequence,z-score
1,GCUUUAGGAAAUUUUGUGUTT against Ska3,-1.05
2,GCAGAACCGCCAACCAACATT against Smarcc2,-2.03 (active)
3,GGUGACCAAGCAGAUAACATT against Prcc,-1.19
4,GGAUCCUGUCCACAAGCACTT against Astn1,0.519
5,GCAUGUUGUCGACACAUGCTT against Bcl6,2.39 (active)
6,GCUGCACGUGAUCAUGGAUTT against Accs,0.852
7,GGUGUUGUAAAAUUCCUCATT against Ncoa7,-2.08 (active)
8,GCACAAAUCUGGUAAGUCATT against Gtf2h1,0.474
9,GGCCACUUGCCUAUUGUGATT against Anxa6,-0.343
10,GGAUAGAGACUGCUGGGUUTT against Zfp579,0.248
11,GGGCAGCAGCAAUUUCUGUTT against Ahcyl1,1.39
12,GCCCUUCAAAAGGAGCAGUTT against Cap1,1.86
13,GGUUCUGACCACCUACAUATT against Htr3a,-1.62
14,GGACUUCACCAUCCACGAATT against Pgap2,0.622
15,GGGUAACAGAUGAAGGGUCTT against Synpo2l,2.48 (active)
16,GGACCAGCUGAUCUCAGUATT against Olfr418,-1.94
17,GGAAAGUGUUUUCUCAUGATT against Klf9,-0.23
18,CGAGAGAAGCCCAUCAUCATT against Nrg4,1
19,GGUGGUUAUUUAUUGGUGATT against Sp6,-0.272
20,CGAACUUCAAGACUGUGAUTT against Cep95,-0.248

# — PubChem BioAssay AID1508600 (Functional Genomics Laboratory (NCATS/FGL), 2020)
